Here are results for 86 sequences from PMC10668032, “Altered binding affinity of SIX1-Q177R correlates with enhanced WNT5A and WNT pathway effector expression in Wilms tumor”.

Over roughly 33,000 sequences, “e-score” has its median near -0.05; the highest 2% begin near 0.38. The full list was thinned out, with the highest values kept by preference.

The test deals with T1, SIX1-Q177R homeodomain (human, UniProt Q15475 108-198, Q177R).
T1 sequence: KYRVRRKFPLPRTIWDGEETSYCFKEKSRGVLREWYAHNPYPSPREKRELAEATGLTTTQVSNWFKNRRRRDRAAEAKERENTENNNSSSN
Description: universal protein binding microarray; Universal all-10-mer PBM (8x60K, AMADID 030236), 300 nM GST-tagged protein, Alexa Fluor 488 anti-GST; buffer, salt, pH and temperature not stated (as in Berger); high values mean tight binding. The following applies: protein: ivt; tags: N-terminal GST; dsDNA, one strand shown. A digest of the protocol: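 GST-tagged homeodomains were made by in vitro transcription/translation and quantified by anti-GST western blot against a recombinant GST standard curve. They were applied in duplicate at 300 nM final concentration to universal 'all 10-mer' protein binding microarrays (8×60K format). Binding was quantified as 8-mer E-scores with the Universal PBM Analysis Suite.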
Regarding ACCCACAC, the binding signal worked out at 0.348 ± 0.0152 E-score.
For CGATACCC, the binding signal came to 0.411 ± 0.012 E-score.
For the sequence ACACTGTG, the binding signal amounted to 0.381 ± 0.0114 E-score.
The value for AAGCACCA was 0.24 ± 0.00412 E-score; that for ACACGTCC was 0.373 ± 0.00921 E-score.
The value for CAATAGGG was 0.2 ± 0.0026 E-score.
Turning to GGTTTACA, the binding signal was determined as 0.16 ± 0.0137 E-score.
For the sequence AATCTACA, the binding signal worked out at 0.22 ± 0.0213 E-score.
The value for AGTGCACC was 0.28 ± 0.00682 E-score.
The value for CACAACAA was 0.168 ± 0.00449 E-score; that for AGGTGTTC was 0.457 ± 0.00831 E-score; that for GCTGGGTA was 0.227 ± 0.00462 E-score.
The value for CACTCTGC was 0.187 ± 0.0156 E-score.
With CGTGTGTA, the binding signal stood at 0.296 ± 0.0261 E-score.
The value for ACTCGGTG was 0.368 ± 0.00838 E-score; that for ACACACGT was 0.27 ± 0.0195 E-score.
The value for ACACTTAA was 0.316 ± 0.0276 E-score; that for CACCAATC was 0.287 ± 0.00449 E-score.
On to AGTGTAAC, for which the binding signal was 0.419 ± 0.0327 E-score.
Turning to GACTACAC, the binding signal was 0.428 ± 0.0046 E-score.
The value for CACCCCAA was 0.336 ± 0.0263 E-score; that for GGACACGA was 0.356 ± 0.0172 E-score; that for CCAACACG was 0.377 ± 0.0116 E-score.
On to GCAGCACC, for which the binding signal was determined as 0.219 ± 0.0401 E-score.
Take CAAGTACA: the binding signal was found to be 0.207 ± 0.0357 E-score.
For ACTCCGTG, the binding signal is 0.253 ± 0.00334 E-score.
For CCCAACAA, the binding signal was determined as 0.199 ± 0.00812 E-score.
The value for ACGCGCAG was 0.175 ± 0.0335 E-score.
The value for AGCGGGTA was 0.158 ± 0.0257 E-score; that for ACCCCGCG was 0.254 ± 0.0276 E-score; that for CCCCGTGC was 0.244 ± 0.0265 E-score.
With CGTGACAC, the binding signal worked out at 0.454 ± 0.00689 E-score.
As to CGCCCGAC, the binding signal stood at 0.184 ± 0.0127 E-score.
The value for AAACTACA was 0.184 ± 0.032 E-score; that for ACCTCACG was 0.153 ± 0.0322 E-score; that for ATGATACC was 0.335 ± 0.0146 E-score.
The value for CCTTGACC was 0.172 ± 0.00687 E-score; that for ACTGGCAC was 0.152 ± 0.00487 E-score.
The value for GACCCCGC was 0.248 ± 0.0275 E-score.
Consider GCACCCCA, for which the binding signal amounted to 0.257 ± 0.053 E-score.
The value for ACCCCAAC was 0.237 ± 0.00988 E-score.
Turning to AGGCACAC, the binding signal is 0.203 ± 0.0019 E-score.
The value for CCCACACG was 0.2877 ± 0.0011 E-score; that for CACCACTC was 0.322 ± 0.00333 E-score.
As for CAGTGTGA, the binding signal amounted to 0.306 ± 0.0246 E-score.
The value for AATACACC was 0.46 ± 0.00939 E-score; that for GACACGTA was 0.39 ± 0.0131 E-score; that for AGTTGCAC was 0.208 ± 0.0144 E-score.
The value for ACACTTTA was 0.343 ± 0.037 E-score.
The value for AGCACACT was 0.163 ± 0.0222 E-score; that for AGGGATCG was 0.216 ± 0.00653 E-score.
GAGCACAC: the binding signal was found to be 0.262 ± 0.0319 E-score.
The value for GATACTCA was 0.16 ± 0.00991 E-score; that for ATTCGGGG was 0.1763 ± 0.00138 E-score; that for TTACACAA was 0.223 ± 0.0118 E-score.
The value for AGAGTGTG was 0.247 ± 0.0115 E-score; that for ATGTACAC was 0.435 ± 0.00667 E-score; that for GTGTTTGA was 0.35 ± 0.00533 E-score.
Regarding GGTGCACC, the binding signal is 0.353 ± 0.00627 E-score.
The value for CGACCCCG was 0.255 ± 0.0544 E-score.
With ACCCGGAT, the binding signal is 0.301 ± 0.0466 E-score.
Take ACACTACG: the binding signal was 0.388 ± 0.00491 E-score.
The value for GGGCGGTA was 0.18 ± 0.0297 E-score.
As for ACCCGTAA, the binding signal stood at 0.264 ± 0.0395 E-score.
Turning to AACGAACA, the binding signal was 0.208 ± 0.0231 E-score.
The value for TACACTGA was 0.394 ± 0.0104 E-score; that for CACGCAAC was 0.227 ± 0.0168 E-score.
As for TAAGTGTA, the binding signal is 0.373 ± 0.0287 E-score.
The value for GGGATCCA was 0.211 ± 0.0194 E-score; that for GTGTCTCA was 0.371 ± 0.00405 E-score.
The value for GGCACCCC was 0.158 ± 0.0472 E-score.
As to ATGGTACA, the binding signal worked out at 0.18 ± 0.0214 E-score.
With ACCCAAGA, the binding signal is 0.163 ± 0.00205 E-score.
Take CACGCGTG: the binding signal is 0.317 ± 0.0193 E-score.
The value for ACCTCACA was 0.244 ± 0.00679 E-score.
Regarding GTGGTGTA, the binding signal worked out at 0.481 ± 0.00765 E-score.
For the sequence ATAAGCAC, the binding signal was 0.166 ± 0.0125 E-score.
The value for GTGTACAC was 0.4741 ± 0.00152 E-score.
The value for CTGTGTAC was 0.229 ± 0.0232 E-score; that for AAGACACT was 0.3744 ± 0.00267 E-score; that for ACGGTCTC was 0.153 ± 0.00373 E-score.
With ACCAAACA, the binding signal was determined as 0.244 ± 0.0473 E-score.
Consider ACCCAGGC, for which the binding signal was 0.162 ± 0.0568 E-score.
The value for ACTCCCCA was 0.163 ± 0.025 E-score; that for ATAACCCC was 0.266 ± 0.0237 E-score.
The value for CCGTGATC was 0.165 ± 0.0407 E-score.
